# Hits are enriched below; roughly 2.3% of the tested compounds scored in any of these assays.
# CHRM1 antagonist = antagonists of human M1 muscarinic receptor | AID 588852 | inhibition, % at 3 µM | P11229 | hit rate 1.3% among 360,000 | CHO-K1 hM1, Fluo-8 calcium fluorescence, ACh EC80 antagonist;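 active = percent inhibition above its own plate's cutoff, namely the mean of that plate's compound wells plus 3 SD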;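 also: peak over basal fluorescence ratio during 140 s after agonist addition; 0% = ACh EC80 plus DMSO and 100% = DMSO alone without agonist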
# Target sequence (P11229 whole entry, looked up): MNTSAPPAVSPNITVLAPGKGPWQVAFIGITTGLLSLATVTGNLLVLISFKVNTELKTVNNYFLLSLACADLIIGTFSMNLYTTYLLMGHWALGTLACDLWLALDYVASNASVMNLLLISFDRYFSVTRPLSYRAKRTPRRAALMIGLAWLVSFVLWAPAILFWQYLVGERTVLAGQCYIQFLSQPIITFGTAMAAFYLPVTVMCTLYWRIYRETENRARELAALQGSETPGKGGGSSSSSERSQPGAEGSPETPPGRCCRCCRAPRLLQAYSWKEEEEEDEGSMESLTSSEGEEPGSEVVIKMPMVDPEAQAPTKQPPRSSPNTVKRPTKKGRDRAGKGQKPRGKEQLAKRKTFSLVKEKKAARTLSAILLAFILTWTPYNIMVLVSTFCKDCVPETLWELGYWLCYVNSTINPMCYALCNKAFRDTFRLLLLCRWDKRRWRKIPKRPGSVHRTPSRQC
# CHO-K1 Ca PAM = M1 PAM counterscreen hit in parental CHO-K1 cells | ATP EC20, Fluo-8 calcium fluorescence; 0% at ATP EC20, 100% at ATP max | activation, % at 3 µM | hit rate 0.02% among 360,000 | AID 602247;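 active = activation above the run cutoff, the mean activation of all test compounds plus 3 SD, cut at about 40% in these data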;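 also: peak over basal fluorescence ratio in a 140 s read after ATP addition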
# M1 ag = human M1 muscarinic receptor agonism. CHO-K1 hM1, Fluo-8 calcium fluorescence, agonist mode; 0% DMSO, 100% acetylcholine EC100. hit rate 0.33% among 360,000. activation, % at 3 µM. AID 588814. P11229;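 active = activation above the run's mean compound activation plus 3 SD, cut at about 16% in these data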;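 also: peak over basal fluorescence ratio within a 140 s kinetic read after compound addition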
# M1 ag parental = nonselective activator or artifact in parental CHO-K1 cells | Fluo-8 calcium fluorescence; scaled to maximal ATP response, vehicle zero | activation, % at 3 µM | hit rate 0.48% among 360,000; in the data active = activation above about 15%;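 also: untransfected CHO-K1 host cells lacking M1 receptor as counterscreen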
# CHO-K1 Ca antag = nonselective inhibitor or artifact in parental CHO-K1 cells; inhibition, % at 3 µM; ATP-induced calcium, Fluo-8 fluorescence; hit rate 0.6% among 360,000; AID 602250;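 active = inhibition above a per-plate cutoff, the plate's mean sample inhibition plus 3 SD, cut at about 24% in these data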;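 also: 0% = DMSO plus EC80 ATP and 100% = DMSO alone without ATP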
# M1 PAM = positive allosteric modulators of human M1 muscarinic receptor. P11229. CHO-K1 hM1, Fluo-8 calcium fluorescence, ACh EC20; 0% = ACh EC20, 100% = maximal ACh. activation, % at 3 µM. hit rate 0.088% among 360,000; in the data active = activation above about 19%, passing the limit was not always enough
# Active calls of the source: *; · = not tested or not shown.
SMILES,CHRM1 antagonist,CHO-K1 Ca PAM,M1 ag,M1 ag parental,CHO-K1 Ca antag,M1 PAM
CC(OC(=O)CNC(=O)c1ccc(Br)cc1)C(=O)NC1CCCCC1C (stereo unspecified),-11.9,9.0,0.6,2.8,-2.7,8.9
O=C(NNC(=O)c1ccccc1-n1cccc1)c1ccc(Cl)nc1,0.4,18.8,5.1,-0.2,-12.0,13.7
CC1CCCN(CCCOc2ccc(Cl)cc2Br)C1 (stereo unspecified),13.4,23.2,-12.8,0.5,-1.9,-16.7
O=C(CCC(=O)OCc1ccc(Br)cc1)Nc1ccccc1,-4.7,12.3,-3.9,1.2,-4.9,5.9
CCCCCC(=O)C(=O)c1ccc(O)cc1O,-4.8,16.5,-4.3,1.3,-6.5,-1.5
CN1CCN(C(=O)c2ccc(NS(=O)(=O)c3cccc([N+](=O)[O-])c3)cc2)CC1,4.4,4.7,-5.3,0.2,2.6,3.1
COc1cc(OC)c(N(C)C(=O)CCNC(=O)Cn2cnc3ccccc3c2=O)cc1Cl,-6.3,12.7,-2.6,-0.1,-11.9,8.3
O=C(/C=C/Nc1ccccc1)c1ccc(Oc2ncccn2)cc1,5.2,-6.8,-4.0,0.0,26.5*,3.0
COc1ccc(-n2c(SCC(N)=O)nc3sc4c(c3c2=O)CCC4)cc1,-7.1,5.0,-5.5,0.1,-13.1,7.0
Cc1ccc(/C=C2\SC(=S)N(CCC(=O)NNC(=O)c3cccc(O)c3)C2=O)cc1,31.6*,15.2,-0.7,5.3,14.4,-9.3
COc1ccc(CNC(=O)C(C)OC(=O)c2cccc(N(C)C)c2)cc1 (stereo unspecified),1.5,-0.1,-3.4,1.0,-7.7,-1.3
C[C@H](CO)N1C[C@H](C)[C@@H](CN(C)C(=O)C2CC2)OCc2cnnn2CCCC1=O,-14.6,-7.4,-3.0,0.2,-6.4,3.0
CN(C)CCCNC(=O)N1c2ccccc2C=Cc2ccccc21,97.5*,9.8,-8.8,0.8,-9.7,-29.3
CCN(CC)CC#CC(O)(c1ccccc1)c1ccccc1,99.4*,17.5,-15.7,3.7,-22.7,-37.8
Cc1cccc(-c2nc(CNC(=O)c3ccco3)cs2)c1,-11.5,-13.3,1.4,0.0,-4.9,16.6
O=C(C[n+]1cc(-c2ccc(Cl)cc2)n2c1CCC2)N1c2ccccc2Sc2ccccc21,97.3*,-3.3,-8.0,-0.4,3.5,-25.8
O=C1C(=C2CCCCC2)SC(=S)N1Cc1ccco1,28.5*,4.1,-6.2,0.4,-1.6,-19.9
CC(=O)c1ccc(C(=O)NC2CCCN(Cc3ccccc3F)C2)cc1 (stereo unspecified),-12.6,7.1,-0.8,0.1,-11.7,8.3
CCOC(=O)c1[nH]c2c(c1C)C(=O)CC(c1ccc(F)cc1)C2 (stereo unspecified),-3.4,-12.5,3.6,1.2,34.3*,0.5
CC12CCC(C(=O)NNC(=O)c3ccccc3)(OC1=O)C2(C)C (stereo unspecified),-5.6,-20.3,-3.3,-0.4,17.6,4.8
CCCCC(=O)OCC(=O)c1cc(C)n(-c2c(C)n(C)n(-c3ccccc3)c2=O)c1C,0.7,20.6,-6.0,0.2,-19.8,0.5
CCCCNC(=O)c1ccc2nc(CC)c(N(CCC(C)C)CCN(C)C)n2c1,-12.4,8.0,22.2*,1.0,0.8,0.7
NC(Cc1ccc(C(F)(F)F)cc1)c1csc(Nc2ccc(C(=O)NCc3ccco3)cn2)n1 (stereo unspecified),-6.9,25.7,0.8,-0.6,-1.8,12.4
NC(=O)c1ccccc1OCC(=O)Nc1ccc(Cl)c(Cl)c1,2.7,3.6,1.4,10.7,-7.3,-4.9
Cc1ccsc1C(=O)NNC(=O)Nc1ccc(Cl)c(Cl)c1,-18.4,-5.2,-0.4,-0.3,29.1*,4.1
